Values joined by “and” are separate entries in the source; they are usually repeats but may differ in a detail not shown here. Equal values may be shown once. About 83,000 compounds went through this panel and 20% of them were active in at least one assay; those are over-represented in the sample as a whole.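 Cell lines were cultured in 96-well plates, exposed to a single compound concentration, and assessed for percent growth 48 hours later.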 Active and inactive are the calls of the source. How the source made its calls: active means growth percent below 10; inactive means the rest.
Experiments:
Assay in all cases: NCI-60 one-dose screen, 48 h (100 = growth as untreated, 0 = no growth, -100 = all killed)
Details in all cases: 10 µM unless noted
T-47D breast = test system: T-47D breast
BT-549 breast = test system: BT-549 breast
MDA-MB-435 melanoma = test system: MDA-MB-435 melanoma
SW-620 colon = test system: SW-620 colon
MCF7 breast = test system: MCF7 breast
HCT-116 colon = test system: HCT-116 colon
HCC-2998 colon = test system: HCC-2998 colon
KM12 colon = test system: KM12 colon

Row | SMILES | growth (T-47D breast) | growth (BT-549 breast) | growth (MDA-MB-435 melanoma) | growth (SW-620 colon) | growth (MCF7 breast) | growth (HCT-116 colon) | growth (HCC-2998 colon) | growth (KM12 colon)
1 | Cc1ccc(/C=C/c2c(C(=O)/C=C/c3ccccc3)c(C)nc3ccccc23)cc1 | 16.1% (inactive) | 41.5% (inactive) | -45.4% (active) | 3.35% (active) | 12.6% (inactive) | -54.7% (active) | 20.6% (inactive) | 13.1% (inactive)
2 | CC12CCC(C(=O)CC1=O)C2(C)C (configuration not stated) | 105% (inactive) and 93.4% (inactive) | 110% (inactive) and 104% (inactive) | 106% (inactive) and 110% (inactive) | 105% (inactive) and 109% (inactive) | 103% (inactive) and 98.4% (inactive) | 106% (inactive) and 97.1% (inactive) | 108% (inactive) and 98.5% (inactive) | 108% (inactive) and 101% (inactive)
3 | COC(=O)/C=C1/SC(N2N=C(c3cccs3)CC2c2ccc(F)cc2)=NC1=O (configuration not stated) | 38.9% (inactive) | 66.1% (inactive) | 43.2% (inactive) | 3.45% (active) | 10.1% (inactive) | -15.3% (active) | 33.7% (inactive) | 30.5% (inactive)
4 | CCCCCCCCCCCCCCCCCCOc1cccc(CC(=O)OCC[N+](CC)(CC)CC)c1 | 52.7% (inactive) | 86.9% (inactive) | 82.1% (inactive) | 78.6% (inactive) | 32.7% (inactive) | 51.7% (inactive) | 56.1% (inactive) | 83.3% (inactive)
5 | CC(=O)N1N=C(c2ccc(Nc3nc(Nc4ccc(F)cc4)nc(Nc4ccc(Cl)cc4)n3)cc2)CC1c1ccc(N(C)C)cc1 (configuration not stated) | 24.3% (inactive) | 69.5% (inactive) | 18.7% (inactive) | 78.5% (inactive) | 29.9% (inactive) | 130% (inactive) and 24.2% (inactive) | 22% (inactive) | 55.5% (inactive)
6 | NS(=O)(=O)OCC1OC(n2cnc3cncnc32)C(O)C1O (configuration not stated) | 7.17% [0.1 µM] (active) and 10.8% [0.1 µM] (inactive) | 36% [0.1 µM] (inactive) and 32.4% [0.1 µM] (inactive) | 1.21% [0.1 µM] (active) and 13.3% [0.1 µM] (inactive) | 5.5% [0.1 µM] (active) and 6.37% [0.1 µM] (active) | 5.2% [0.1 µM] (active) and 3.48% [0.1 µM] (active) | 2.55% [0.1 µM] (active) and 6.83% [0.1 µM] (active) | 30.7% [0.1 µM] (inactive) and 22.9% [0.1 µM] (inactive) | 14% [0.1 µM] (inactive) and 10.4% [0.1 µM] (inactive)
7 | Cc1ccc(-c2nc(C#N)c(S(=O)(=O)N(C)C)o2)cc1 | 75.3% (inactive) | 77.4% (inactive) | 97.7% (inactive) | 81% (inactive) | 46.1% (inactive) | 63.2% (inactive) | 93.1% (inactive) | 95.4% (inactive)
8 | CCOC(=O)c1cc2c(n1Cc1cc(OC)cc(OC)c1Br)-c1nc(NC(C)=O)sc1CCC2 | 38.5% (inactive) | 92.9% (inactive) | 83.9% (inactive) | 81.3% (inactive) | 57.6% (inactive) | 78.2% (inactive) | 72.7% (inactive) | 67.6% (inactive)
9 | Cc1cccc(Cc2cnc(NC(=O)CCCOc3ccc(Cl)cc3)s2)c1 | 33.5% (inactive) | 61.5% (inactive) | -53.2% (active) | 25% (inactive) | 20% (inactive) | 16.4% (inactive) | 48.9% (inactive) | 21.8% (inactive)
10 | O=C1/C(=C/c2ccccc2)CN(C(=O)C(Cl)Cl)C/C1=C\c1ccccc1 | 17.2% (inactive) | -5.59% (active) | -50.2% (active) | -49% (active) | -39% (active) | -70.7% (active) | -59.6% (active) | -61.8% (active)
11 | Cc1nc2sc(C(=O)Nc3cccc(Cl)c3C)c(N)c2cc1C(O)c1ccccc1 (configuration not stated) | 44.5% (inactive) | 40.9% (inactive) | 4.87% (active) | 24.1% (inactive) | 16.2% (inactive) | 8.63% (active) | 13.4% (inactive) | 10.5% (inactive)
12 | Cc1nc2sc(C(=O)Nc3cccc4ccccc34)c(N)c2cc1C(=O)/C=C/c1ccccc1 | 14.5% (inactive) | -31.1% (active) | 1.56% (active) | -8.3% (active) | 4.27% (active) | -52.8% (active) | -85.4% (active) | -43.7% (active)
13 | COc1ccc(-c2c[nH]c(C(=O)O)c2-c2cc(OC)c(OC)c(OC)c2)cc1 | 15.3% (inactive) | 65.8% (inactive) | -21.3% (active) | 23.6% (inactive) | 24.2% (inactive) | 29.6% (inactive) | 84.6% (inactive) | 25% (inactive)
14 | CN1CCN(CCNC(=O)c2cccc(CN3c4cccc5c4C(=Cc4cccnc43)N(C)C5=O)c2)CC1 | 34.8% (inactive) | 57.5% (inactive) | 39.8% (inactive) | 52.7% (inactive) | 16.6% (inactive) | 25.8% (inactive) | 39.8% (inactive) | 44.6% (inactive)
15 | C[C@]12CCc3c(ccc4cc(O)ccc34)[C@@H]1C[C@H](O)[C@@H]2O | 98.8% (inactive) | 94.7% (inactive) | 99% (inactive) | 96.4% (inactive) | 132% (inactive) | 104% (inactive) | 109% (inactive) | 108% (inactive)
16 | CCCCC#Cc1c(/C=C(\CCCC)SCC)n(C)c(=O)[nH]c1=O | 84.4% (inactive) | 100% (inactive) | 104% (inactive) | 106% (inactive) | 48.5% (inactive) | 88.3% (inactive) | 104% (inactive) | 113% (inactive)
17 | Cc1ccc(-c2nc3nc(-c4ccc(Br)cc4)nc(N4CCCNCC4)c3o2)cc1 | -8.11% (active) | 99.5% (inactive) | 7.5% (active) | -72.4% (active) | -75.8% (active) | -79.8% (active) | -80.7% (active) | -90.9% (active)
18 | N=C1/C(=C2\NC3C=CC=CC3S2)C(c2ccc(Cl)cc2)C2C(=O)N(c3ccccc3)C(=S)N12 (configuration not stated) | 102% (inactive) | 95.4% (inactive) | 108% (inactive) | 104% (inactive) | 94.1% (inactive) | 101% (inactive) | 99.1% (inactive) | 108% (inactive)
19 | O=C(CC1(O)C(=O)Nc2ccc(Br)cc21)c1ccc(Cl)cc1 (configuration not stated) | 84.4% (inactive) | 99.9% (inactive) | 109% (inactive) | 99% (inactive) | 98% (inactive) | 98% (inactive) | 104% (inactive) | 99.5% (inactive)
20 | CCCCCCCCN(CCCCCCCC)CC(O)c1cc(Cl)ccc1OC (configuration not stated) | 51% (inactive) | 102% (inactive) | 83.6% (inactive) | 67.2% (inactive) | 54.7% (inactive) | 35.7% (inactive) | 51.7% (inactive) | 61.8% (inactive)
21 | C=C[C@]1(C)C=C2CC[C@@H]3C(C)(C)C(=O)CC[C@@]3(C)[C@@H]2CC1 | 105% (inactive) | 126% (inactive) | 101% (inactive) | 105% (inactive) | 101% (inactive) | 103% (inactive) | 107% (inactive) | 98.6% (inactive)
22 | COc1nc2ccc(C)cc2cc1/C=[N+](\[O-])c1ccccc1 | 66.5% (inactive) | 95.8% (inactive) | 96.9% (inactive) | 49.9% (inactive) | 58.6% (inactive) | 15.1% (inactive) | 98.2% (inactive) | 90.5% (inactive)
23 | Clc1ccc2c(c1)N(c1ncnc3ccc(-c4cnc5[nH]ccc5c4)cc13)CC2 | -15% (active) | 20.1% (inactive) | -42.1% (active) | 24.5% (inactive) | 6.81% (active) | 16.6% (inactive) | 43.7% (inactive) | 19.9% (inactive)
24 | N#C/C(=C\c1ccccc1Cl)c1cc2ccccc2[nH]1 | 38% (inactive) | 89.1% (inactive) | 101% (inactive) | 89% (inactive) | 36% (inactive) | 87.4% (inactive) | 111% (inactive) | 82.6% (inactive)
25 | O=C1/C(=C/c2ccc(-c3cccc(C(F)(F)F)c3)o2)SC(=S)N1CCc1ccc(O)cc1 | 53.8% (inactive) | 75.7% (inactive) | 52.6% (inactive) | 86.1% (inactive) | 84.9% (inactive) | 76% (inactive) | 107% (inactive) | 54.9% (inactive)
26 | Cc1nc2sc(C(=O)Nc3cccc4ncccc34)c(N)c2cc1C(C)O (configuration not stated) | 76.2% (inactive) | 79% (inactive) | -8.44% (active) | 59.2% (inactive) | 38.4% (inactive) | 70.1% (inactive) | 76.5% (inactive) | 59.2% (inactive)
27 | NC(=O)c1c(NC(=O)/C=C/c2cccs2)sc2c1CCC(=O)C2 | 16.2% (inactive) | 20.1% (inactive) | 14.2% (inactive) | 15.1% (inactive) | 14.1% (inactive) | 8.1% (active) | 85.2% (inactive) | 14.8% (inactive)
28 | N=c1ccccn1CCO | 103% (inactive) | 113% (inactive) | 113% (inactive) | 114% (inactive) | 102% (inactive) | 100% (inactive) | 94.6% (inactive) | 112% (inactive)
29 | O=C(CCN1CCOCC1)Nc1cccc(-n2cc(-c3ccncc3)c(-c3ccc(Cl)c(O)c3)n2)c1 | 38.3% (inactive) | 11.6% (inactive) | -64.1% (active) | 23.4% (inactive) | 11.4% (inactive) | 21.1% (inactive) | 66.9% (inactive) | 23.7% (inactive)

— PubChem BioAssay (NCI)
